From the supplement of paper PMC6135742 come the findings set out here.

Molecules are shown by their SMILES. Counter-ions that a name gives are not always drawn. Whole data set: some 2,600 compounds, median “total cell number (DAPI+ nuclei) relative to DMSO vehicle control” near -1.4, cut for the lowest 2% near -23. The full list was thinned out, with the lowest values kept by preference.

For the assay, the system named is jimpy (Plp1 jimpy) mouse iPSC-derived oligodendrocyte progenitor cells. Put plainly: total cell number (DAPI+ nuclei) relative to DMSO vehicle control (SDs above negative control mean); higher = more surviving cells. As to conditions: 10 µM; 3 days. The procedure: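 Primary phenotypic screen of >3,000 bioactive compounds (Selleck L1700 and Sigma LO1280 libraries) at a single dose of 10 µM. Compounds were added to jimpy (Plp1 mutant) mouse iPSC-derived OPCs at the start of thyroid hormone-induced oligodendrocyte differentiation, one well per compound in 384-well plates. After 3 days cells were stained for MBP, Sox10 and DAPI and imaged with an Operetta system. MBP+ oligodendrocyte number and total cell number were expressed as the number of SDs above the mean of the DMSO negative control on the same plate (n=16 control wells per plate). Hits were defined as >=4 SD for oligodendrocytes and >=2 SD for total cells.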
Turning to `Cc1cc(C)c(CNC(=O)c2cc(-c3ccc(CN4CCOCC4)cc3)cc3c2cnn3C2CCCC2)c(=O)[nH]1`, the total cell number is 7.3. Under `CCNC(=O)c1noc(-c2cc(C(C)C)c(O)cc2O)c1-c1ccc(CN2CCOCC2)cc1` stands -26.3. Under `CCN(c1cc(-c2ccc(CN3CCOCC3)cc2)cc(C(=O)NCc2c(C)cc(C)[nH]c2=O)c1C)C1CCOCC1` stands 2.45; under `CN[C@@H](C)C(=O)N[C@H](C(=O)N1CCC[C@H]1C(=O)Nc1snnc1-c1ccccc1)C1CCCCC1`, -4.08; under `O=S(=O)(O)Oc1ccc(C(c2ccc(OS(=O)(=O)O)cc2)c2ccccn2)cc1` [Sodium Picosulfate], 0.486. Consider `O=C(O)C(=O)O.[NH-][C@@H]1CCCC[C@H]1[NH-].[Pt+2]` [Oxaliplatin], for which the total cell number was -23.4.

The molecule `COc1ccc2c(Oc3ccc(NC(=O)c4c(C)n(CC(C)(C)O)n(-c5ccccc5)c4=O)nc3)ccnc2c1` returned a total cell number of -3.37. As for `CCOC(=O)CC(=O)N1CCSC1COc1ccccc1OC` (stereo not drawn) [Moguisteine], the figure is -1.39. In the case of `NC1(c2ccc(-c3nc4ccn5c(=O)[nH]nc5c4cc3-c3ccccc3)cc2)CCC1`, the total cell number was -25.6. As for `CC1=C(C(=O)O)N2C(=O)[C@@H](NC(=O)[C@H](N)C3=CCC=CC3)[C@H]2SC1` [Cephradine], the figure is -1.61; as for `CN(C)CCC(c1ccc(Cl)cc1)c1ccccn1` (racemic) [(±)-Chlorpheniramine maleate], -2.22.

In the case of `COc1cc2nccc(Oc3ccc(NC(=O)C4(C(=O)Nc5ccc(F)cc5)CC4)cc3)c2cc1OC`, the total cell number was -20. As for `COc1cc2ncnc(Nc3ccc(F)c(Cl)c3)c2cc1NC(=O)/C=C/CN1CCCCC1`, the figure is -11.6. Regarding `CCOc1cc(C(=O)Nc2ccc(Cl)c(-c3nc4ccccc4[nH]3)c2)cc(OCC)c1OCC`, the total cell number is -2.15. Under `COc1cc2c(Oc3ccc(NC(=O)C4(C(=O)Nc5ccc(F)cc5)CC4)cc3F)ccnc2cc1OCCCN1CCOCC1` stands -27; under `COc1cc(C(C)=O)ccc1OCCCN1CCC(c2noc3cc(F)ccc23)CC1` [Iloperidone], -2.6; under `C=CC(=O)Nc1cc2c(Nc3ccc(F)c(Cl)c3)ncnc2cc1OCCCN1CCOCC1` [Canertinib (CI-1033)], -24.4. Under `COc1cc2ncnc(Nc3ccc(F)c(Cl)c3)c2cc1OCCCN1CCOCC1` [Gefitinib (ZD1839)] stands -20.6. In the case of `C=CC(=O)Nc1ccc2ncnc(Nc3ccc(OCc4cccc(F)c4)c(Cl)c3)c2c1`, the total cell number was -12.9. Consider `CCOc1cc2ncc(C#N)c(Nc3ccc(F)c(Cl)c3)c2cc1NC(=O)/C=C/CN(C)C` [Pelitinib (EKB-569)], for which the total cell number was -27.4. `CN(C)C/C=C/C(=O)Nc1cc2c(Nc3ccc(F)c(Cl)c3)ncnc2cc1O[C@H]1CCOC1` [Afatinib (BIBW2992)] had a total cell number of -25.6. Under `COc1cc2ncnc(Nc3ccc(Cl)cc3F)c2cc1OC` stands -8.14.

With `CCOc1cc2ncc(C#N)c(Nc3ccc(OCc4ccccn4)c(Cl)c3)c2cc1NC(=O)/C=C/CN(C)C` [Neratinib (HKI-272)], the total cell number was -12.8.
